# Results taken from PubChem BioAssay (NCATS).
# Records with an inconclusive call do not appear. The source made the active and inactive calls. Unless noted, calls come from the whole dose curve; as a rule, active = well fitted curve in either direction with a large enough effect (not every such curve was filed as active); inconclusive = small, poorly fitted or top-dose-only effect, or another doubt; inactive = flat fitted curve, though single readings scatter.
# Tests used:
# [1] = target: Lysosomal acid glucosylceramidase (Homo sapiens) (UniProt P04062); assay: Glucocerebrosidase-p2 (AID 348; in the data active = potency below about 10 µM; note: potency is the fitted concentration of half-maximal effect); settings: purified GBA, blue fluorogenic substrate, 40 min
# Sequence of Lysosomal acid glucosylceramidase (Homo sapiens) (P04062 whole entry, looked up): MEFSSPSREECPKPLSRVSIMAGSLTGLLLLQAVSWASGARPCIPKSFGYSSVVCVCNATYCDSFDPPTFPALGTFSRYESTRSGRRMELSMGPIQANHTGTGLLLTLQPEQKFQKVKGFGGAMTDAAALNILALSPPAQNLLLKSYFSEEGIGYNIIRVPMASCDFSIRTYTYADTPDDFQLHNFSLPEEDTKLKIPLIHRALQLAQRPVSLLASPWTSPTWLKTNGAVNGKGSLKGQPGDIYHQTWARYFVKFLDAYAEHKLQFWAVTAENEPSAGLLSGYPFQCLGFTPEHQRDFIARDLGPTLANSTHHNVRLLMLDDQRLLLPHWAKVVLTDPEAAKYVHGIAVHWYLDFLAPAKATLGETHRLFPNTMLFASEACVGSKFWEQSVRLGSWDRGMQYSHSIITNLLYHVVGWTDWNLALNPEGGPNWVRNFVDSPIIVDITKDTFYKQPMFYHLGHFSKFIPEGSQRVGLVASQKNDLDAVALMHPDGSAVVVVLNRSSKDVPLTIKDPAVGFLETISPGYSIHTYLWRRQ
# Procedure, shortened: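 Compounds titrated from 0.6 nM upwards against 0.2 nM enzyme in pH 5.9 citric acid/KH2PO4, taurocholate, tween-20; blue fluorogenic substrate 80 uM, 40 min room temperature, stopped and read Ex 365/Em 440 for AC50.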
# [2] = AP1 Signaling Pathway (AID 357); settings: ME-180 AP-1-bla reporter, EGF-induced, beta-lactamase ratio, 5 h; at 7.69 µM (top of the series) unless noted;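 note: ME-180 reporter cells stimulated with EGF at its EC50 level; % is set by controls: 0 for no effect and ±100 for the full control effect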
# Procedure, shortened: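 Beta-lactamase reporter under AP-1 response element, ME-180 background. Stimulus: EC50 EGF. Compound exposure 5 h, 37 °C. Detection: CCF4, 2.5 h RT, 460/530 nm. Values: AC50 from titration.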
# [3] = target: Cytochrome P450 1A2 (Homo sapiens) (UniProt P05177); assay: p450-cyp1a2 (AID 410; calls by dose curve; note: potency is the fitted concentration of half-maximal effect;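 for activity change, negative = inhibition: -100% = full effect of reference inhibitor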); settings: recombinant CYP1A2, luciferin-ME demethylation, luminescence; series mostly up to 57 µM
# Sequence of Cytochrome P450 1A2 (Homo sapiens) (P05177 whole entry, looked up): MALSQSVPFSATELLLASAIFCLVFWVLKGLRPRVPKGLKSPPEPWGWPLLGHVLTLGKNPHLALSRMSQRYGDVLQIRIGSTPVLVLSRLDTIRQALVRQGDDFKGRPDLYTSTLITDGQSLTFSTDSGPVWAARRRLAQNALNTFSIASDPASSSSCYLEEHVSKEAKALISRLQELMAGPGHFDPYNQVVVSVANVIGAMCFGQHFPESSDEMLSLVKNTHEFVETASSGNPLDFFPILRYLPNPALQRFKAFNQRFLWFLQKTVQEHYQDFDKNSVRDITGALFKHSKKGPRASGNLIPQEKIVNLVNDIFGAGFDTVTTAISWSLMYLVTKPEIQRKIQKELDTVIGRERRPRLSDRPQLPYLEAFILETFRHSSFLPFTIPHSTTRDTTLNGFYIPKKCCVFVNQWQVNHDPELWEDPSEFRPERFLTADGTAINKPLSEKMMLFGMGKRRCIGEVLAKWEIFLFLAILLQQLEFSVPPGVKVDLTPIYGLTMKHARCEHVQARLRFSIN
# Procedure, shortened: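 Luminescent readout of luciferin formed from Luciferin-ME by human CYP1A2; data normalized against complete inhibition by 57 uM furafylline. Enzyme 20nM, substrate 100uM at Km, 100mM KPO4 buffer, 60 min reaction at room temperature.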
# [4] = NFAT Signaling Pathway (AID 444); settings: Jurkat NFAT-bla M1, carbachol, beta-lactamase ratio, 5 h; at 7.69 µM (top of the series) unless noted;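 note: carbachol stimulus at about its EC50 of 1 µM final; % is set by controls: 0 for no effect and ±100 for the full control effect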
# Procedure, shortened: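 Read-out: CCF4 FRET ratio (460 nm/530 nm) after 1 h RT dye loading, used for %activity and AC50 from titration series. Cells: Jurkat NFAT-β-lactamase/M1 line, treated with compound plus 1 uM carbachol for 5 h, 37 °C.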
# [5] = Stat Signaling Pathway (AID 446); settings: ME-180 SIE beta-lactamase reporter, IL-6 stimulated, 5 h; at 7.69 µM (top of the series) unless noted;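 note: ME-180 cervical cancer cells given 40 pM IL-6 alongside compound; SIE-controlled beta-lactamase reporter measured as 460/530 nm FRET emission ratio; % is set by controls: 0 for no effect and ±100 for the full control effect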
# Procedure, shortened: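 IL-6/STAT signaling read in ME-180 cells via an SIE beta-lactamase reporter. Stimulus was 40 pM IL-6 (its AC50) for 5 hrs, so both activation and inhibition register.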
# [6] = target: Glucocorticoid receptor (Homo sapiens) (UniProt P04150); assay: GR-EFC Redistribution (AID 451; calls by dose curve; note: potency is the fitted concentration of half-maximal effect); settings: CHO-K1 GR-EFC translocation, beta-gal luminescence, 2 h
# Sequence of Glucocorticoid receptor (Homo sapiens) (P04150 whole entry, looked up, the tested form may be a part): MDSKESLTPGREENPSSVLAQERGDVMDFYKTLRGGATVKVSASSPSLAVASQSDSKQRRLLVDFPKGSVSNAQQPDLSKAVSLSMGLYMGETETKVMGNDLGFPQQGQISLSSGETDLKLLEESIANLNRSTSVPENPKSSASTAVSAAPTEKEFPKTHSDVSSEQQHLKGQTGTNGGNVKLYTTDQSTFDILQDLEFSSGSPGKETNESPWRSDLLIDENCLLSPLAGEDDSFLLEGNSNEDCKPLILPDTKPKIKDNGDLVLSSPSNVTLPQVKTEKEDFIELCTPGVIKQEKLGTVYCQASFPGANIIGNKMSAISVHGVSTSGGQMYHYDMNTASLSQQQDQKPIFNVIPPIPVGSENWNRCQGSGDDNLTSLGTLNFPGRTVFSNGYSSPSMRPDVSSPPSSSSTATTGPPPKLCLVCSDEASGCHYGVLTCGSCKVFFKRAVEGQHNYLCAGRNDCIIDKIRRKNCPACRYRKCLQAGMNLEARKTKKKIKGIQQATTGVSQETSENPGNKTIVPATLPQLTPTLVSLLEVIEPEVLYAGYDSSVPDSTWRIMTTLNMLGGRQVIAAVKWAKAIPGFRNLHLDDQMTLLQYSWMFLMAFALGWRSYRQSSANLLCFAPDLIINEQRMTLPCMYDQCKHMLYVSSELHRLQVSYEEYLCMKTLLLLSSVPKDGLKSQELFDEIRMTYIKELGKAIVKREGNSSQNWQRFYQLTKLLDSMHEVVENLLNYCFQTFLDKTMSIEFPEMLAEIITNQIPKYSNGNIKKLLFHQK
# Procedure, shortened: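 Translocation of GR-ED fusion to nuclear EA restores b-gal, read by luminescence after 1 h room-temperature detection. Engineered CHO-K1 biosensor cells, 1,000/well, exposed 2 h at 37 C to titrations up to 46 uM final.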
# [7] = target: Mitogen-activated protein kinase 10 (Mus musculus) (UniProt Q61831); assay: JNK3 AlphaScreen Assay (AID 530); settings: JNK3 lysate, c-Jun phosphorylation; series mostly up to 57.1 µM;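 note: kinase came from lysate of stimulated human HepG2 cells; signal reports phosphorylation of biotinylated GST-cJun 1-79 at Ser73 with 10 µM ATP; % is set by controls: 0 for no effect and ±100 for the full control effect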
# Procedure, shortened: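 Compound titrations were preincubated 15 minutes at room temperature with substrate, antibody and pre-activated JNK3-containing HepG2 lysate. Reactions were started with 10 uM ATP and stopped with EDTA-containing bead buffer for AlphaScreen detection.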
# [8] = target: 3',5'-cyclic-AMP phosphodiesterase 4B (Homo sapiens) (UniProt Q07343); assay: qHTS Assay for Inhibitors of PDE-IV (AID 607; active = well fitted activation curve with a large enough effect in the main read-out, with a control signal flat, not every such curve was filed as active; note: % of control where 0% means no effect); settings: HEK293 ACTOne CNG channel cells, membrane potential fluorescence; series mostly up to 22.9 µM
# Sequence of 3',5'-cyclic-AMP phosphodiesterase 4B (Homo sapiens) (Q07343 whole entry, looked up): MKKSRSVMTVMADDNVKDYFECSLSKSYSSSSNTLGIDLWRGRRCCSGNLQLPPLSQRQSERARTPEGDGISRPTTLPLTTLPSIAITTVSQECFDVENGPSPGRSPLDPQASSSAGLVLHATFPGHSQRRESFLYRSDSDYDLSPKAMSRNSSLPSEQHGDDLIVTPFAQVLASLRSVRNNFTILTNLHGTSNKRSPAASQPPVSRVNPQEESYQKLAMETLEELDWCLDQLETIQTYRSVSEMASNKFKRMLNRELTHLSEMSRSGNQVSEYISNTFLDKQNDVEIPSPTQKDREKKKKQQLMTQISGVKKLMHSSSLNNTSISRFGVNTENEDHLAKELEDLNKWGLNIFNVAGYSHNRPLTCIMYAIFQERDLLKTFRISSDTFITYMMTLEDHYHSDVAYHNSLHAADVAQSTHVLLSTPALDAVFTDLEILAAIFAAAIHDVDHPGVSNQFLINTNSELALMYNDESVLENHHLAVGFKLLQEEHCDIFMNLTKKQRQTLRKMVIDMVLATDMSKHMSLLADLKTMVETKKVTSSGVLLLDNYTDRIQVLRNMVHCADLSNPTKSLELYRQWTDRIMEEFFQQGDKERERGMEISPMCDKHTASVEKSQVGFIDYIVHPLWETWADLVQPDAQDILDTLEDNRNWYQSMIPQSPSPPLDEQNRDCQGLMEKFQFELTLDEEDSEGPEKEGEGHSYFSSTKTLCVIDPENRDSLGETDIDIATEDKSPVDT
# Procedure, shortened: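 Live HEK293 cells with a modified cyclic nucleotide-gated (CNG) channel report intracellular cAMP via membrane-potential dye fluorescence (ex 535/em 590 nm). Endogenous PDE-IV was targeted. Compounds were tested at up to 22.9 uM final; RO 20-1724 100 uM served as control.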
# [9] = target: Cytochrome P450 3A4 (Homo sapiens) (UniProt P08684); assay: qHTS Assay for Activators of Cytochrome P450 3A4 (AID 885; active = well fitted curve in the direction sought with a large enough effect; an effect the other way counts as inactive or inconclusive; note: nearly all actives have a fitted effect of over 65% in size; note: potency is the fitted concentration of half-maximal effect); settings: recombinant CYP3A4, Luciferin-PPXE luminescence, 60 min; series mostly up to 57.1 µM
# Sequence of Cytochrome P450 3A4 (Homo sapiens) (P08684 whole entry, looked up): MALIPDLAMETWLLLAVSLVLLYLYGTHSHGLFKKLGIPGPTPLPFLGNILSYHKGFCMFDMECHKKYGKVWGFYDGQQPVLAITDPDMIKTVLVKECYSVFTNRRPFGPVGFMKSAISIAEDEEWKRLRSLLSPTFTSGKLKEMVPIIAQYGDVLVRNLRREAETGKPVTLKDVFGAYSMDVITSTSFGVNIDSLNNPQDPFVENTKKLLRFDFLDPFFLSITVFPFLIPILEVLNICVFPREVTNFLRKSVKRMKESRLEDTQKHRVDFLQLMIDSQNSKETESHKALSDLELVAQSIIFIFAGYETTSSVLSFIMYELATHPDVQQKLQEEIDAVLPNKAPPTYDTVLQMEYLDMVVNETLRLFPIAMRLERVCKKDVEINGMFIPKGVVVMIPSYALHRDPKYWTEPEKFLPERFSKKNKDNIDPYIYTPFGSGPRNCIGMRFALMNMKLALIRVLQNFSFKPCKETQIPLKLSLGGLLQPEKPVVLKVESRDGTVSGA
# Procedure, shortened: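 Quantitative HTS format: compounds preincubated with 20nM human CYP3A4 and Luciferin-PPXE substrate at KM, reaction started by NADPH regeneration, stopped after 60 min, luciferase luminescence read 20 min later.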
# [10] = target: Cytochrome P450 2D6 (Homo sapiens) (UniProt P10635); assay: qHTS Assay for Inhibitors and Substrates of Cytochrome P450 2D6 (AID 891; active = well fitted curve in the direction sought with a large enough effect; an effect the other way counts as inactive or inconclusive; note: potency is the fitted concentration of half-maximal effect; nearly all actives have a fitted effect of over 60% in size); settings: recombinant CYP2D6, luciferin-ME EGE luminescence; series mostly up to 57.1 µM
# Sequence of Cytochrome P450 2D6 (Homo sapiens) (P10635 whole entry, looked up): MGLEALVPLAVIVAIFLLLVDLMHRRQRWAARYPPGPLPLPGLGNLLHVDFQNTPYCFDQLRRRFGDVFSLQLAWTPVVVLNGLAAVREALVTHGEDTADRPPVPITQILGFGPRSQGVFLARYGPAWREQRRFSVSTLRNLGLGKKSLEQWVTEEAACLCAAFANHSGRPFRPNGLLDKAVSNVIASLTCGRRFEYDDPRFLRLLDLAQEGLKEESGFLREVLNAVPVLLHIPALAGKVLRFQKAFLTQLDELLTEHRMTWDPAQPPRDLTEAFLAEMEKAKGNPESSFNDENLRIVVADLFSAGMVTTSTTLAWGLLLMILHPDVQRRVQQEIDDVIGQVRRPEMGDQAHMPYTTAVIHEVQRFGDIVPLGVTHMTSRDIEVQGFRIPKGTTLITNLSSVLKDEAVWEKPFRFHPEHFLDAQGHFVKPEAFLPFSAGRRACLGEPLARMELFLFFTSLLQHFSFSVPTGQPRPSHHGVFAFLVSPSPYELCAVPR
# Procedure, shortened: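 Human CYP2D6 (5 nM) with 30 uM Luciferin-ME EGE (at Km) in 100 mM KPO4, compound preincubated 10 min, then NADPH regeneration system for 60 min at room temperature. Luciferin read by luminescence; normalized to 1.43 uM quinidine.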
# [11] = qHTS Assay for Identification of Small Molecule Agonists for Hypoxia Response Element Signaling Pathway (AID 914; active = well fitted activation curve with a large enough effect in the signal ratio, with a control signal flat, not every such curve was filed as active; the % refers to the signal ratio; note: % of control where 0% means no effect); settings: ME-180 (cervical carcinoma) HRE-bla reporter, beta-lactamase ratio, CoCl2, 17 h; activation: stronger effect = higher value
# Procedure, shortened: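 Cells were plated overnight, pin-dosed with compound in a titration series, co-stimulated with EC50 CoCl2 and incubated 17 hours at 37 degrees Celsius. CCF4 substrate was then loaded, and AC50 values came from the 460nm/530nm ratio.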
# [12] = qHTS Assay for Lipid Storage Modulators (AID 1519; calls by dose curve); settings: Drosophila S3 cells, BODIPY lipid droplet/cell ratio, laser cytometry, cells loaded with oleic acid; for activity change, negative = inhibition: at 57.5 µM (top of the series)
# Procedure, shortened: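 Cells seeded at 5,000 per well were treated with compounds over a concentration series and loaded with oleic acid (400 uM, as added). Lipid droplet fluorescence (488 nm excitation, 500-530 nm channel) was read by laser-scanning cytometry and normalized to 20 uM Triacsin C.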
# [13] = Primary qHTS for small molecule stabilizers of the endoplasmic reticulum resident proteome: Secreted ER Calcium Modulated Protein (SERCaMP) assay (AID 1508630; active = well fitted curve in the direction sought with a large enough effect; an effect the other way counts as inactive or inconclusive; note: % is set by controls: 0 for no effect and ±100 for the full control effect); settings: SH-SY5Y GLuc-SERCaMP (Gaussia luciferase released on ER calcium loss) secretion, thapsigargin, luminescence; series mostly up to 38.4 µM
# Procedure, shortened: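 GLuc-SERCaMP-expressing SH-SY5Y cells, pretreated 16 h with compound, are challenged with thapsigargin to empty ER calcium stores; after 4 h, coelenterazine is added directly to the medium and luminescence is imaged.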
# [14] = target: Cytochrome P450 2C19 (Homo sapiens) (UniProt P33261); assay: qHTS Assay for Inhibitors and Substrates of Cytochrome P450 2C19 (AID 899; active = well fitted curve in the direction sought with a large enough effect; an effect the other way counts as inactive or inconclusive; note: potency is the fitted concentration of half-maximal effect; nearly all actives have a fitted effect of over 60% in size); settings: recombinant CYP2C19, luciferin-H EGE luminescence; series mostly up to 57.1 µM
# Sequence of Cytochrome P450 2C19 (Homo sapiens) (P33261 whole entry, looked up): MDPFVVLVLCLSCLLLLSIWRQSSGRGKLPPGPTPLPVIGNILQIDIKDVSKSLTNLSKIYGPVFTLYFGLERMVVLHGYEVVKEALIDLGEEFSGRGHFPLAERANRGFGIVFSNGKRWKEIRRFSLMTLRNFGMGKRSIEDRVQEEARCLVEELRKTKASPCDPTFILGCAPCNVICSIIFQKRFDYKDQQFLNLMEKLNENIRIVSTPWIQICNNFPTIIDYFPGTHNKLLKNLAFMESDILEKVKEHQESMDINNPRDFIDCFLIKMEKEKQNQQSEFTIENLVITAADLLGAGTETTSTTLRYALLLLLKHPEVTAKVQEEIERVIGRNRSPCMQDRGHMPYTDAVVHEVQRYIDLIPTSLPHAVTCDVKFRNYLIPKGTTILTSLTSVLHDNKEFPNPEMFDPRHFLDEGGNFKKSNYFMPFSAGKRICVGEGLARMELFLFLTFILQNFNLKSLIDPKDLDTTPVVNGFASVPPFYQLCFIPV
# Procedure, shortened: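 Reactions contain 5nM enzyme, 10uM Luciferin-H EGE (KM) and 50mM KPO4; compound preincubates 10 min at 37C, NADPH regeneration starts turnover for 60 min. Luminescence after detection reagent gives activity.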
# [15] = measured here: cell count channel max response
# [16] = measured here: lipid channel max response
SMILES,Potency [1],"activity change, negative = inhibition [2]",Potency [3],"activity change, negative = inhibition [4]","activity, negative = inhibition [5]",Potency [6],outcome [7],Potency [8],Potency [9],Potency [10],activation [11],"activity change, negative = inhibition [12]","max response [12, 15]","max response [12, 16]",Potency [13],Potency [14]
O=C(c1csnn1)N1CCC[C@@]2(CCN(Cc3nccs3)C2)C1,> 11.4 µM (inactive),2.1% (inactive),inactive,2.26% (inactive),-2.25% (inactive),> 46 µM (inactive),inactive,inactive,inactive,5.01 µM (active),-0.307% (inactive),6.67% (inactive),15.7%,25.3%,inactive,–
CS(=O)(=O)N1CCC2(CC1)CN(Cc1nccs1)C2,> 11.4 µM (inactive),-7.04% (inactive),6.31 µM (active),11.5% (inactive),6.32% (inactive),> 46 µM (inactive),–,inactive,–,–,–,3.27% (inactive),13.6%,18.5%,inactive,–
O=C(c1ccco1)N1CCC[C@@]2(CCN(c3ccccc3)C2)C1,> 11.4 µM (inactive),-8.72% (inactive),7.94 µM (active),-13.1% (inactive),-4.84% (inactive),> 46 µM (inactive),inactive,inactive,inactive,–,–,-7.59% (inactive),11.4%,4.34%,inactive,5.01 µM (active)
COC(=O)N1CCC2(CC1)CN(C(c1ccccc1)c1ccccc1)C2,> 11.4 µM (inactive),3.69% (inactive),inactive,-16.9% (inactive),5.28% (inactive),> 46 µM (inactive),inactive,inactive,0.794 µM (active),0.794 µM (active),–,-2.77% (inactive),5.36%,5.91%,inactive,–
O=C(c1csnn1)N1CCC2(CC1)CN(c1ccccc1)C2,> 11.4 µM (inactive),-4.3% (inactive),inactive,-3.86% (inactive),4.17% (inactive),> 46 µM (inactive),inactive,inactive,–,–,-12.1% (inactive),4.49% (inactive),13.3%,20.7%,inactive,–
N#Cc1ccc(CN2CCCC3(CCN(C(=O)c4cccc(F)c4)CC3)C2)cc1,> 11.4 µM (inactive),19.4% (inactive),inactive,-65.7% (active),-5.26% (inactive),> 46 µM (inactive),inactive,inactive,inactive,–,-15.7% (inactive),2.12% (inactive),15%,19.8%,inactive,–
CC(C)CN1CC[C@@]2(CCCN(C(=O)c3csnn3)C2)C1,> 11.4 µM (inactive),-0.149% (inactive),inactive,-1.84% (inactive),5.64% (inactive),> 46 µM (inactive),inactive,inactive,inactive,0.501 µM (active),–,1.65% (inactive),-1.75%,2.01%,inactive,–
O=C(c1ccco1)N1CCC2(CC1)CCN(c1cccc(-c3ccccc3)c1)CC2,> 11.4 µM (inactive),8.59% (inactive),15.8 µM (active),-13.9% (inactive),-16.1% (inactive),> 46 µM (inactive),–,inactive,–,–,–,5.77% (inactive),-0.036%,9.11%,inactive,–
O=C(c1ccncc1)N1CCC2(CC1)CCN(C(c1ccccc1)c1ccccc1)CC2,> 11.4 µM (inactive),-0.963% (inactive),12.6 µM (active),-18.3% (inactive),5% (inactive),> 46 µM (inactive),inactive,inactive,–,3.16 µM (active),–,2.53% (inactive),0.243%,4.49%,inactive,–
COc1ccc(NC(=O)N2CC3(CCN(C(C)=O)CC3)C2)cc1,> 11.4 µM (inactive),8.48% (inactive),inactive,-0.444% (inactive),-0.267% (inactive),> 46 µM (inactive),inactive,inactive,–,–,-8.17% (inactive),3.83% (inactive),13.9%,23.3%,inactive,–
COc1ccccc1CN1CCCC2(CCN(S(C)(=O)=O)CC2)C1,> 11.4 µM (inactive),-4.49% (inactive),inactive,-28.3% (inactive),6.82% (inactive),> 46 µM (inactive),inactive,inactive,–,0.0631 µM (active),–,2.11% (inactive),-15.8%,-12.2%,inactive,–
O=S(=O)(c1ccccc1)N1CCC2(CCCN(c3ncccn3)C2)CC1,> 11.4 µM (inactive),0.46% (inactive),15.8 µM (active),5.51% (inactive),-0.568% (inactive),> 46 µM (inactive),inactive,inactive,inactive,–,–,7.3% (inactive),-5.51%,5.88%,inactive,0.398 µM (active)
CC(C)CN1CC[C@@]2(CCCN(S(=O)(=O)c3ccccc3)C2)C1,> 11.4 µM (inactive),1.83% (inactive),25.1 µM (active),-7.95% (inactive),-0.418% (inactive),> 46 µM (inactive),inactive,inactive,inactive,0.501 µM (active),–,4.19% (inactive),1.96%,9.28%,inactive,–
